High-throughput results (PubChem)
In the library only some 8.2% were active in any assay of this set; here they are far more common.
MCF10A rereplic: A quantitative high throughput screen for small molecules that induce DNA re-replication in MCF 10a normal breast cells | MCF 10A DNA re-replication, Hoechst nuclear intensity, 48 h | Potency, µM (doses to about 46.1 µM), hits mostly activators | 350,000 tested, 2.9% active | AID 624296, 2012; note: nearly all actives have a fitted effect of over 50% in size
KB-V1 cytotox: qHTS assay for MDR1-selective chemotherapeutics: Primary screen using the drug-selected MDR subline cells KB-V1; KB-V1 MDR cells viability, CellTiter-Glo, 72 h; 400,000 tested, 3.4% active; Potency, µM (doses to about 46.1 µM), usual class: cytotoxic; AID 1347076, 2019; note: nearly all actives have a fitted effect of over 60% in size
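Readout: CellTiter-Glo luminescence, 10 min after addition. Cells: KB-V1 MDR subline, 72 h at 37 degrees C with compound. Analysis: corrected, normalized data fitted to concentration-effect curves.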
SW480 rereplic: A quantitative high throughput screen for small molecules that induce DNA re-replication in SW480 colon adenocarcinoma cells; SW480 DNA re-replication, Hoechst DNA content imaging, 48 h; AID 624297, 2012; 340,000 tested, 1.8% active; Potency, µM (doses to about 46.1 µM), most hits filed as activators; note: nearly all actives have a fitted effect of over 55% in size
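Readout is total intensity of Hoechst-stained nuclei, excited at 405 nm and collected at 500-530 nm. Compound treatment lasted 48 hr at 37 C in 5% CO2 before staining.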
ELG1 DNA repair: qHTS screen for small molecules that inhibit ELG1-dependent DNA repair in human embryonic kidney (HEK293T) cells expressing luciferase-tagged ELG1; HEK293T ELG1-luciferase reporter, luminescence, 16 h; DNA damage induced by 5-fluorouridine; Potency, µM (titrated, usually from 46.1 µM), most hits filed as inhibitors; 330,000 tested, 2.3% active; note: nearly all actives have a fitted effect of over 55% in size
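Overnight (16 hr) co-exposure of 2,000 cells/well to 5-fluorouridine and compound at 37 °C preceded detection. Luciferase was quantified via ONE-Glo luminescence; loss of signal denotes inhibition.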
KB-3-1 tox: qHTS assay for MDR1-selective chemotherapeutics: Primary screen using the parental adenocarcinoma cell KB-3-1 | KB-3-1 viability, CellTiter-Glo ATP luminescence, 72 h | Potency, µM (series often up to 46.1 µM), hits mostly cytotoxic | 400,000 tested, 1.4% active; note: nearly all actives have a fitted effect of over 60% in size
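72 h, 37 °C compound treatment of KB-3-1 parental cells; CellTiter-Glo added, 10 min, luminescence read. Data corrected against DMSO-only plates and normalized before curve fitting.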
Of the large screens only hits and unclear results are named; the others gave an inactive call. Calls come from the whole dose curve; as a rule, active = well fitted curve in the direction sought with a large enough effect; inconclusive = small, poorly fitted or top-dose-only effect, or another doubt; inactive = no such curve, though single readings can be large; an effect the other way counts as inactive or inconclusive.

COc1ccc(Nc2nc(-c3cccc([N+](=O)[O-])c3)nc3ccccc23)cc1	MCF10A rereplic inconclusive, KB-V1 cytotox inconclusive, SW480 rereplic inconclusive, ELG1 DNA repair 8.2µM, KB-3-1 tox inconclusive
CC(=O)C1=C(C)NC(SCC(=O)c2ccc(Cl)cc2)=C(C#N)C1c1ccco1 (stereo unspecified)	KB-V1 cytotox 21µM, ELG1 DNA repair inconclusive
CCOC(=O)C1=C(CC)Nc2ccccc2N=C1NC(=O)c1ccc(OC)c(S(=O)(=O)N2CCCCC2C)c1 (stereo unspecified)	MCF10A rereplic 3.66µM, KB-V1 cytotox inconclusive, ELG1 DNA repair 23.1µM
Cc1ccc(OC(=O)c2oc3ccc(F)cc3c2C)c(C)c1	MCF10A rereplic inconclusive, SW480 rereplic 18.4µM, ELG1 DNA repair inconclusive
Cc1ccc(CN2CCSc3ccc(C(=O)Nc4ccc(C)cc4)cc32)cc1	none (no result: MCF10A rereplic, SW480 rereplic, ELG1 DNA repair)
O=C(Nc1ccc2oc(-c3cccc4c(Br)cccc34)nc2c1)c1ccc(Br)cc1	none (no result: MCF10A rereplic, SW480 rereplic, ELG1 DNA repair)
COc1ccc(OC)c(CCNC(=O)CS(=O)(=O)Cc2nc(-c3ccc(C)cc3)oc2C)c1	KB-V1 cytotox inconclusive, ELG1 DNA repair inconclusive
COc1cc(OC)c(NC(c2nnc(-c3ccccc3)o2)c2ccc(F)cc2Cl)cc1Cl (stereo unspecified)	none (no result: MCF10A rereplic, SW480 rereplic, ELG1 DNA repair)
CCOC(=O)CC1COc2ccccc2N1C(=O)c1ccc(C)cc1 (stereo unspecified)	KB-V1 cytotox 18µM
C=C1C=C(C(F)F)n2ncc(C(=O)Nc3cccc(CC)c3)c2N1	KB-V1 cytotox inconclusive (no result: MCF10A rereplic, SW480 rereplic, ELG1 DNA repair)
Cc1ccc(C)c(OCC(=O)NC2CCCCCC2)c1	MCF10A rereplic inconclusive, KB-V1 cytotox 13µM
Cc1ccc(NC(=O)CN(C)CC(=O)Nc2ccccc2Oc2ccccc2)cc1	KB-V1 cytotox inconclusive
COc1ccc(CN(C(=O)c2nsc(Cl)c2Cl)C(C(=O)NC2CCCCC2)c2ccc(OC)cc2)cc1 (stereo unspecified)	KB-V1 cytotox 21µM
Cc1cc(C[n+]2cc(Cl)ccc2N)c2ncccc2c1	ELG1 DNA repair inconclusive, KB-3-1 tox inconclusive
COc1ccc(C(=O)NCCS(=O)(=O)NCc2ccc(F)cc2)cc1	SW480 rereplic 3.66µM
COc1cc2nc(SCc3ccc(Cl)cc3Cl)n(Cc3cccs3)c(=N)c2cc1OC	MCF10A rereplic inconclusive, KB-V1 cytotox 6.51µM, ELG1 DNA repair inconclusive, KB-3-1 tox 23.1µM
CC1Cc2ccccc2N1C(=O)c1cc2c(=O)n3ccccc3nc2n1C (stereo unspecified)	MCF10A rereplic inconclusive, KB-V1 cytotox 5.8µM, ELG1 DNA repair inconclusive, KB-3-1 tox inconclusive
Cc1ccccc1C(=O)N1CCC2CC1c1cc(Cl)ccc12 (stereo unspecified)	none (no result: ELG1 DNA repair)
O=C(CC1(O)C(=O)Nc2ccccc21)c1ccccc1O (stereo unspecified)	none
CCN=c1scc(C)n1/N=C/c1cc(Br)c(O)c(Br)c1	MCF10A rereplic 20.6µM, KB-V1 cytotox inconclusive, ELG1 DNA repair inconclusive, KB-3-1 tox inconclusive
Cc1ccc(CC2(OCCN(C)C)CCC(C(C)(C)C)CC2)cc1 (stereo unspecified)	MCF10A rereplic inconclusive, KB-V1 cytotox 18.4µM, KB-3-1 tox inconclusive (no result: ELG1 DNA repair)
CCCc1cc(=O)oc2cc(OCC(=O)NCCCn3ccnc3)c(Cl)cc12	MCF10A rereplic inconclusive
Cc1noc(C)c1-c1ccc2nc[nH]c(=O)c2c1	KB-V1 cytotox inconclusive, KB-3-1 tox 13µM (no result: ELG1 DNA repair)
CCCCN1C(=O)C(O)=C(C(C)=O)C1c1ccccc1 (stereo unspecified)	none
COc1ccc(C(CNC(=O)c2cccc(S(=O)(=O)Nc3ccc(F)cc3)c2)N2CCCCC2)cc1 (stereo unspecified)	SW480 rereplic inconclusive (no result: ELG1 DNA repair)
CCOc1cc(NC(=O)c2ccccc2OC)c(OCC)cc1NC(=O)c1ccccc1	MCF10A rereplic inconclusive, SW480 rereplic 14.6µM, KB-3-1 tox inconclusive
O=C(NCc1ccc2c(c1)CCN2C(=O)c1ccc(F)cc1)c1ccc(Br)o1	KB-V1 cytotox 2.59µM, KB-3-1 tox inconclusive (no result: MCF10A rereplic, SW480 rereplic, ELG1 DNA repair)
COc1ccc(NC(=O)C2CCCN(C(=O)NC3CCCCC3)C2)cc1OC (stereo unspecified)	KB-V1 cytotox 15µM, ELG1 DNA repair inconclusive
CC(C)CC(C(=O)NC1CCCCC1)N(Cc1cccs1)C(=O)c1snc(C(N)=O)c1N (stereo unspecified)	MCF10A rereplic inconclusive, SW480 rereplic inconclusive, ELG1 DNA repair inconclusive, KB-3-1 tox inconclusive
COc1cc(OC)cc(C(=O)Nc2cccc(NC(C)=O)c2)c1	none
OC(COC(c1ccccc1)c1ccccc1)CN1CCc2ccccc2C1 (stereo unspecified)	MCF10A rereplic inconclusive, KB-V1 cytotox inconclusive
CCOc1ccc(C(=O)Nc2cccc(NC(=O)c3ccc(C(C)(C)C)cc3)c2)cc1Br	none (no result: MCF10A rereplic, SW480 rereplic, ELG1 DNA repair)
O=C(Cc1c(Cl)cccc1Cl)NCCc1ccc(Cl)cc1	none
Cc1nc(NC(C)c2ccccc2)c2c3c(sc2n1)CCC3 (stereo unspecified)	MCF10A rereplic 10µM, SW480 rereplic inconclusive, ELG1 DNA repair inconclusive, KB-3-1 tox inconclusive
COc1ccccc1-c1noc2c1C(=O)N(Cc1cn(C3CCCC3)nn1)CC2	none (no result: MCF10A rereplic, SW480 rereplic, ELG1 DNA repair)
Cc1cc([N+](=O)[O-])ccc1NC(=O)C(C)NC1CCCCC1 (stereo unspecified)	none
Cc1nn(CC(=O)N2CCC(C)CC2)c(=O)c2cc3occc3n12	none (no result: MCF10A rereplic, SW480 rereplic, ELG1 DNA repair)
O=S(=O)(NCC(c1ccco1)N1CCOCC1)c1ccc(F)cc1 (stereo unspecified)	none (no result: MCF10A rereplic, SW480 rereplic, ELG1 DNA repair)
COCc1nnc(NC(=O)C2CC(=O)N(c3ccc(C)c(Cl)c3)C2)s1 (stereo unspecified)	SW480 rereplic inconclusive
CCN1CCN(C(=O)CN2C(=O)c3ccccc3S2(=O)=O)CC1	ELG1 DNA repair inconclusive
O=C(O)c1cc(N/N=C/c2ccc(-c3ccccc3)cc2)ccc1Cl	MCF10A rereplic 3.3µM, SW480 rereplic inconclusive, ELG1 DNA repair inconclusive
O=C(Oc1c(CN2CCOCC2)cc(Cl)c2cccnc12)c1ccccc1Cl	MCF10A rereplic inconclusive, KB-V1 cytotox inconclusive, ELG1 DNA repair 11.6µM, KB-3-1 tox inconclusive
COc1ccc(CCNc2cc(N3CCN(C(=O)c4ccccc4F)CC3)ccc2[N+](=O)[O-])cc1OC	KB-V1 cytotox inconclusive, ELG1 DNA repair 4.11µM
COc1ccccc1NCC(O)Cn1c2ccccc2c2ccccc21 (stereo unspecified)	MCF10A rereplic inconclusive, SW480 rereplic inconclusive, ELG1 DNA repair inconclusive
COC(=O)N/N=C/c1ccc(-c2ccccc2Cl)o1	KB-V1 cytotox 6.5µM, ELG1 DNA repair inconclusive, KB-3-1 tox inconclusive
N#C/C(=C\c1ccccc1[N+](=O)[O-])C(=O)NC1CCCCC1	MCF10A rereplic inconclusive, SW480 rereplic inconclusive, KB-3-1 tox inconclusive
Cc1ccc(-c2nnc(-c3cccc(NC(=O)c4cccs4)c3)o2)cc1	KB-V1 cytotox 12µM, ELG1 DNA repair inconclusive
O=C(CCNC(=O)c1ccc(Cl)cc1)NC1CCCCCC1	MCF10A rereplic inconclusive, ELG1 DNA repair inconclusive (no result: KB-V1 cytotox, KB-3-1 tox)
CN(C)S(=O)(=O)c1cccc(NC(=O)COc2ccccc2C(=O)NCc2ccccc2)c1	KB-V1 cytotox 10µM, ELG1 DNA repair inconclusive, KB-3-1 tox inconclusive
COc1ccc2cc3cc(C(=O)NCCc4ccc(OC)c(OC)c4)oc3nc2c1	MCF10A rereplic inconclusive, KB-V1 cytotox inconclusive, ELG1 DNA repair 5.2µM
